This passage reports growth results from PubChem BioAssay (NCI).

Values joined by “and” are separate entries in the source; they are usually repeats but may differ in a detail not shown here. Equal entries are not always repeated. This is part of a sample that, as a whole, favours compounds with a hit. Of some 83,000 tested, about 20% had one in any assay.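 Cells were grown in 96-well plates and exposed to the test compound at a single concentration for 48 hours; results are reported as percent growth, with values below 10 considered active.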 Active and inactive are the calls of the source.

This test deals with MDA-MB-468 breast. The experiment in a line: NCI-60 one-dose screen, 48 h (100 = growth as untreated, 0 = no growth, -100 = all killed). To be noted: 10 µM unless noted. The procedure:
Growth inhibition of the MDA-MB-468 human Breast tumor cell line is measured as a screen for anti-cancer activity. Cells are grown in 96 well plates and exposed to the test compound for 48 hours. Compounds are tested at a single concentration, which is 10^-5 M for most compounds. The reported endpoint is percent growth (GI% or GIPRCNT), where numbers from 0 - 100% represent growth inhibition, and numbers from -100% - 0 represent cell death. For example, a value of 40 represents 60% growth inhibition. A value of 0 means no net growth occurred over the course of the experiment. A value of -40 indicates 40% of cells at the beginning of the experiment died by the end of the experiment. A value of -100 means all cells are dead at the end of the experiment.
NCI-60 Human Tumor Cell Lines Screen was performed using the standard one-dose NCI protocol, which is described in more detail at https://dtp.cancer.gov/discovery_development/nci-60/default.htm.
Compounds with GIPRCNT values below 10 were considered active. Activity score was based on GIPRCNT using the following formula: […]
Score is 0 for GIPRCNT values of 100 or above, 50 for GIPRCNT values of 0, and 100 for GIPRCNT values of -100.
`COc1cc(C2=NN(c3ccccc3)C(c3sc(N(CCCl)CCCl)nc3Cl)C2)cc(OC)c1OC` (stereo not given): the growth was 87.9% (inactive). With `CNC(=O)Oc1cc(C(C)C)ccc1Sc1ccc(C(C)C)cc1OC(=O)NC` the figure was 56.5% (inactive); with `CC(C)COC(=O)Cc1ccccc1`, 101% (inactive).

With `CCOC(=O)Nc1cc(Cl)c([N+](=O)[O-])c(NC(=O)OCC)n1`, the growth was 87.2% (inactive). The same measure for `OB([O][Hg][c]1ccccc1)[O][Hg][c]1ccccc1`: -71.2% (active); for `COC(=O)[C@@H](C)C[C@H](Cc1ccccc1)NC(=O)c1nc([C@@H](C[C@H](C(C)C)N(C)C(=O)[C@@H](NC(=O)[C@H]2CCCCN2C)C(C)C)OC(C)=O)sc1C`: 53.2% (inactive). In the case of `NC(=O)NC(=O)CI`, the growth is 83.7% (inactive). The same measure for `O=C(CC1(O)C(=O)N(Cc2ccccc2)c2ccccc21)c1ccc(C(=O)NCC2CCC3(CC2)OOC2(CCCCC2)OO3)cc1` (stereo not given): -56.6% (active); for `Cc1ccc(N)cc1[As]=[As]c1cc(N)ccc1C` (stereo not given): -92.9% (active); for `COc1ccc(OC)c(/C=C(/C)[N+](=O)[O-])c1`: -40.8% (active). The same measure for `COc1cc(OC)c(S(=O)(=O)N(CCCl)CCCl)cc1C(=O)/C=C/c1ccc(C)cc1`: 68.6% (inactive); for `COc1cc(C=Nc2cccc(Br)c2)ccc1N(CCCl)CCCl`: -18.8% (active); for `C#CC1(O)CCC2(C)C(CCC3C4CCC(=O)C4(C)CCC32)C1` (stereo not given): 86.3% (inactive).

Turning to `O=C1CCC(=O)N1SC(Cl)(Cl)Cl`, the growth was 116% (inactive). As to `COc1ccc2c(ccc3oc([N+](=O)[O-])cc32)c1`, the growth is -57.8% (active). With `CN(CCF)/N=N/c1nc[nH]c1C(N)=O` the figure was 26.7% (inactive); with `CC(=O)Oc1ccccc1C(=O)NC([Se])=NC1CCCCC1`, -4.29% (active); with `O=C(/C=C/c1ccccc1)c1nc2ccccc2n1Cc1ccc(F)cc1`, -90.3% (active). Consider `COc1ccc2c(c1)c(-c1nc(-c3c[nH]c4ncccc34)cs1)cn2CCN1CCOCC1`, for which the growth was 0.314% (active). The same measure for `COc1cc(/C=C/[N+](=O)[O-])cc(Br)c1OC`: -34.7% (active). The same measure for `CC1(C)N=C(N)N=C(N)N1c1cccc(CCCCc2ccc(Cl)c(S(=O)(=O)F)c2)c1`: 75.8% (inactive); for `O=[N+]([O-])c1cnc[nH]1`: 108% (inactive). `COC12CC3C4=CCOC5CC(=O)N6c7ccccc7C1(CCN2C4)C6C53` (stereo not given): the growth is 102% (inactive). As for `NC(Cc1ccccc1)c1ccccc1` (stereo not given), the growth was 107% (inactive) and 105% (inactive).

As to `COC(=O)[C@@H](C)C[C@H](Cc1ccccc1)NC(=O)c1csc([C@@H](C[C@H](C(C)C)N(C)C(=O)[C@@H](NC(=O)CN(C)C)C2CC2)OC(C)=O)n1`, the growth is -0.222% (active). With `C/C1=C/C(=O)O[C@@H]2C[C@@H](CC[C@H](C)/C=C\C=C\CC1)O[C@@](O)([C@@H]1CSC(=O)N1CO)C2` the figure was 10.3% (inactive). With `CC[C@]12C=CCN3CC[C@@]4(c5ccc(OC)cc5N(C)[C@H]4[C@@](O)(C(=O)OC)[C@@H]1OC(=O)CCCC[P+](c1ccccc1)(c1ccccc1)c1ccccc1)[C@@H]32` the figure was -63.9% (active). As for `Nc1ccc2c(c1)oc1ccccc12`, the growth is 92.6% (inactive). `CC(C)Nc1ccc(Nc2ccccc2)cc1`: the growth is 5.88% (active).

Take `[Cl][Hg][n]1cnc2c(Cl)c(Cl)c(Cl)cc21`: the growth is 115% (inactive). The same measure for `CC12CCC(=O)C=C1CCC1C2CCC2(C)C(C(=O)COC(=O)Cc3ccc(N(CCCl)CCCl)cc3)CCC12` (stereo not given): 64.1% (inactive); for `CCN(CC)c1ccc(C=C2C(=O)NC(=S)NC2=O)cc1`: 74.2% (inactive). With `ClC1=C(Cl)C(Cl)(C2(Cl)C(Cl)=C(Cl)C(Cl)=C2Cl)C(Cl)=C1Cl`, the growth was -59.2% (active).

Consider `CC[C@]12C=CCN3CC[C@@]4(c5ccc(OC)cc5N(C)[C@H]4[C@@](O)(C(=O)OC)[C@@H]1OC(=O)CCC[P+](C1CCCCC1)(C1CCCCC1)C1CCCCC1)[C@@H]32`, for which the growth is -79.6% (active). `O=C(N/N=C\c1ccc(N(CCCl)CCCl)cc1Cl)c1cccnc1`: the growth was -69.6% (active). For the compound `N#Cc1ccc(Cl)cc1`, the growth was 123% (inactive).

In the case of `O=c1[nH]c(=O)n(Cl)c(=O)n1Cl`, the growth was 106% (inactive) and 117% (inactive).

As to `CC1=CC(=O)CCC12CCOC2=O` (stereo not given), the growth was 105% (inactive). Regarding `COc1cc([N+](=O)[O-])c2ncccc2c1[N+](=O)[O-]`, the growth is 0.105% (active). The same measure for `C[C@@H]1O[C@@H](O[C@H]2C[C@@H](O)[C@]3(CO)C4C(CC[C@]3(O)C2)[C@@]2(O)CC[C@H](C3=CC(=O)OC3)[C@@]2(C)C[C@H]4O)[C@H](O)[C@H](O)[C@H]1O` (stereo not given in full): -68.2% (active).
